Sampled rows, rich in hits. Any-hit rate of the full collection: about 6.5%.
Vaccinia mCherry: qHTS for Stage-Specific Inhibitors of Vaccinia Orthopoxvirus: mCherry Reporter Primary qHTS; hit rate 0.63% among 310,000; Vaccinia virus mCherry reporter infection, fluorescence; Potency, µM (doses to about 36.5 µM), for the others: at the highest dose activity change, negative = inhibition, actives largely listed as inhibitors; calls by dose curve; tested in A549 cells; also: potency is read from the fitted curve at half-maximal effect; nearly all actives have a fitted effect of over 35% in size
HCMV antiviral: qHTS Assay for inhibitors of the human cytomegalovirus (HCMV). hit rate 4.5% among 410,000. HFF cells, HCMV-luciferase reporter, 72 h; hits give low values. activity change, negative = inhibition, % at 57.5 µM. AID 1259415, 2018; in the data active = activity change below about -60%; inconclusive = no clear call, values can overlap the other calls; inactive = above about -39%
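Two-dose cell screen: HFF monolayers treated with compounds and infected with luciferase-expressing HCMV at 1 PFU/cell, 72 h at 37C, then lysed for luciferase measurement.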
Lassa entry inh: qHTS for Inhibitors of binding or entry into cells for Lassa Virus; Lassa virus pseudotype entry inhibition, cell reporter; Potency, µM (doses to about 37.9 µM), for the others: at the highest dose activity change, negative = inhibition, actives largely listed as inhibitors; hit rate 1.2% among 300,000; calls by dose curve; tested in HEK293 cells; also: potency is read from the fitted curve at half-maximal effect; nearly all actives have a fitted effect of over 50% in size
FMDV inh: High Throughput Screening for Foot and Mouth Disease Virus Antivirals; hit rate 1.2% among 410,000; FMDV antiviral cell-based qHTS; AID 1159524, 2015; Potency, µM (doses to about 57.9 µM), for inactives: top-dose activity change, negative = inhibition, usual class: inhibitors; calls by dose curve; tested in HEK293T cells; also: read-out not given here; potency is read from the fitted curve at half-maximal effect; nearly all actives have a fitted effect of over 45% in size
Vaccinia Venus: qHTS for Stage-Specific Inhibitors of Vaccinia Orthopoxvirus: Venus Reporter Primary qHTS. Vaccinia virus Venus reporter expression, fluorescence. Potency, µM (titrated, usually from 36.5 µM), for inactives: at the highest dose activity change, negative = inhibition, hits mostly inhibitors. hit rate 0.46% among 330,000; calls by dose curve; tested in A549 cells; also: potency is read from the fitted curve at half-maximal effect; nearly all actives have a fitted effect of over 30% in size
MARV entry inh: qHTS for inhibitors of binding or entry into cells for Marburg Virus; Marburg virus pseudotyped entry inhibition, cell reporter; Potency, µM (highest dose often 37.8 µM), for inactives: at the highest dose activity change, negative = inhibition, hits mostly inhibitors; hit rate 1.8% among 300,000; AID 540276, 2011; calls by dose curve; tested in HEK293 cells; also: potency is read from the fitted curve at half-maximal effect
An asterisk follows results filed as active; i = inactive; ? = inconclusive; · = no result given; ! = a repeat was not active; [ ] = remark or other dose. % is scaled to controls: 0 for no effect and ±100 for the full control effect.

SMILES	Vaccinia mCherry	HCMV antiviral	Lassa entry inh	FMDV inh	Vaccinia Venus	MARV entry inh
CC(C)CC(NC(=O)c1ccc(Cl)cc1)C(=O)OCC(=O)c1ccc2c(c1)NC(=O)CO2 (centres undefined)	?	-103.4*	?	?	?	?
CCc1ccccc1NC(=O)C1CCCN(c2nccc(C)n2)C1 (centres undefined)	i	-27.3	2.5%	2.9%	-10.1%	7.8%[46.1 µM]
Cc1nn2c(=O)cc(COC(=O)c3cccc(NC(=O)CCc4ccccc4)c3)nc2s1	i	55.5	11.5%[46.1 µM]	3.3%	-14.7%	·
Cc1ccc([C@H]2C(C#N)=C(N)Oc3cc(C)oc(=O)c32)o1	4.2%	17.2	-3.5%	25.1µM*	4.1%	5.4%[46.1 µM]
CCOc1ccc(-c2cc3cc(OC)c(OC)cc3c(C)n2)cc1	5.1%	5.7	-22.2%	-7.1%	-0.6%	1.0%[46.1 µM]
COc1cccc(/C=N/NC(=O)c2c(-c3ccccc3)noc2C)c1O	10µM*	-83.5*	10µM*	-13.1%	?	11.2µM*
Cn1c(=O)c(=O)n(C)c2cc(S(=O)(=O)N3CC(=O)N(CCc4ccccc4)C(=O)C3)ccc21	·	-29.6	·	-19.9%	·	·
CC1CC2C(C(O)C[C@]3(C)C2CC[C@]3(O)C(=O)CO)[C@]2(C)C=CC(=O)C=C12 (some centres undefined)	-15.9%	·	·	-7.6%	-7.5%	·
N#C/C(=N\Nc1ccc(Cl)cc1)C(=O)c1ccsc1	?	-63.9*	?	1.2%	?	?
N#Cc1cccc(-c2csc(C(O)c3ccco3)n2)c1 (centres undefined)	11.1%	0.4	·	-1.8%	5.3%	·
COc1ccccc1Oc1cc(C#N)c(C#N)cc1-n1nnc2ccccc21	-24.7%	-91.8*	?	?	-22.5%	?
COC(=O)C1=C(C(=O)OC)[C@@H]2Nc3ccccc3[C@@]23C[C@@H](C(=O)OC)N(C(=O)Nc2ccccc2F)C3=N1	·	·	·	·	·	-9.2%[14.2 µM]
Nn1c(SCC(=O)Nc2cccnc2Cl)nnc1-c1ccccc1	-11.5%	·	26.5%	13.1%	-9.1%	16.1%
CCOc1ccc(CCNC(=O)C2CC(=O)N(CCc3ccccc3)C2)cc1OCC (centres undefined)	-14.1%	-71.6*	-0.2%[46.1 µM]	6.6%	-12.2%	-1.5%[46.1 µM]
O=C1/C(=C/c2ccccc2Cl)SC(=S)N1CCCC(=O)N(CCO)c1ccccc1	·	-90.8*	·	?	·	·
C=CCn1c2ccccc2c2nnc(SCCN3CCCCC3)nc21	·	-8.4	·	-13.0%	·	·
CCOC(=O)c1cc(OCc2csc(-c3ccccc3)n2)cc(C(=O)OCC)c1	-7.7%	·	·	·	-10.8%	·
O=C(C[n+]1cccc2cc(Cl)ccc21)c1ccc(I)cc1	-15.6%	·	·	·	78.1%	·
CCN(CC)S(=O)(=O)c1cccc(NC(=O)COC(=O)c2[nH]c(C)c(C(C)=O)c2C)c1	-28.1%	-85.0*	·	11.2µM*	?	·
CC(=O)Nc1ccc2[nH]c3ccccc3c2c1	-15.9%	-2.6	21.6%	·	-8.6%	25.8%
NC(=O)c1cccc(-c2cnc(N)c(C(=O)c3cccnc3)n2)c1	6.31µM*	·	·	-16.9%	?	·
Cc1onc(C(=O)N2CCC(Cc3ccccc3)CC2)c1[N+](=O)[O-]	·	-90.8*	·	-14.0%	·	·
CON(c1nc(Cl)nc(N(C)C)n1)S(=O)(=O)c1ccccc1Cl	·	49.9	12.6µM*	?	?	-1.0%
CCOC(=O)c1ccc(N2C(=O)C[C@@H](Sc3nnc(C)s3)C2=O)cc1	·	·	·	·	·	8.4%
CCCC(=O)Nc1ccc(Oc2ccc(NC(=O)CCC)cc2)cc1	·	5.8	2.0%	-5.4%	·	1.8%
SMILES	Vaccinia mCherry	HCMV antiviral	Lassa entry inh	FMDV inh	Vaccinia Venus	MARV entry inh
N#CC1=C(N)NC(SCc2ccc(Br)cc2)=C(C#N)C12CCCCC2	·	23.8	·	-15.4%	·	·
OC(CN(c1ccccc1)c1ccccc1)Cn1cnc2ccccc21 (centres undefined)	·	?	-6.4%	31.6µM*	?	?
N#CC(C#N)=C(Nc1ccc(F)cc1)SCc1cccc(Br)c1	?	-98.7*	?	1.78µM*	?	?
Cc1ccc(S(=O)(=O)N2CCCC2CNC(=O)C(=O)Nc2ccc(F)cc2)cc1 (centres undefined)	?	0.6	5.01µM*	9.3%	?	-28.5%
CCCCCCCCCC(=O)N/N=C/c1ccc(C)s1	·	70.2	9.2µM*	0.0%	·	?
O=C(Cc1nc(=O)c2ccccc2s1)Nc1ccccc1	·	-105.6*	?	63.9%	·	?
COc1cc(OC)c(-c2c3cc(O)c(=O)cc-3oc3cc(O)c(O)cc23)cc1OC	i	?	-26.8%	?	i	4.61µM*!
COc1ccc(N2CCN(C(=O)c3ccc(COc4ccc([N+](=O)[O-])cc4)o3)CC2)cc1	-4.0%	?	?	28.2µM*	-15.4%	?
COc1ccc(/C=N/Nc2cc(C)nc(-n3nc(C)cc3C)n2)c(OC)c1	6.31µM*	-98.2*	20.6µM*	28.2µM*	?	?
CCC(C)NC(=O)c1c(N)n(/N=C/c2ccccn2)c2nc3ccccc3nc12 (centres undefined)	·	?	8.4%	-19.5%	·	?
CN(c1ccc(F)cc1)S(=O)(=O)N1CCCC(C(=O)NCc2ccccc2Cl)C1 (centres undefined)	-12.1%	-39.5	?	-9.5%	-5.2%	·
COc1ccc(NS(=O)(=O)c2cccc(NC(=O)c3ccc(S(=O)(=O)N4CCCCCC4)cc3)c2)cc1	?	·	8.2µM*	0.0%	?	3.55µM*
Nc1ccc2cc3[nH]c4cc(N)ccc4c3nc2c1	?	-98.5*	?	-19.2%	-24.6%	?
O=S(=O)(Nc1cccc2cccnc12)c1ccc(S(=O)(=O)N2CCCC2)cc1	-3.5%	-85.9*	8.2µM*	·	-9.6%	?
Cc1ccc(S(=O)(=O)Nc2cc(C)c(O)cc2C)cc1	-17.6%	-75.6*	-13.4%[46.1 µM]	-3.3%	-19.3%	?
Cc1ccc([C@@H]2C[C@H]3[C@@H](CN2S(=O)(=O)c2ccc(C)cc2)C(=O)C[C@@H](c2ccccc2)N3S(=O)(=O)c2ccc(C)cc2)cc1	-2.6%	-12.1	·	-11.4%	-9.1%	·
O=C1C2CCCN2C(c2ccccc2)N1c1ccc(Cl)cc1 (centres undefined)	·	-96.6*	?	6.1%	·	?
COc1ccc(OC)c2sc(NC(=O)c3ccc(Br)s3)nc12	?	-23.3	·	-12.5%	11.2µM*	·
C/C(CCN1CCCc2nc(C)c(C)cc21)=N\O[C@H](C)c1cn([C@@H]2COC[C@H]2O)nn1	·	·	·	·	·	7.3%[14.2 µM]
Cc1nc2cc(OC(=O)N(C)Cc3cccc(-c4ccncc4)c3)ccc2s1	12.2%	·	·	28.2µM*	-17.4%	·
Cc1ccc(F)c(NC(=O)Nc2ccc3snnc3c2)c1	-3.8%	-105.9*	-0.8%[46.1 µM]	12.9%	-2.8%	3.8%[46.1 µM]
CCOC(=O)c1[nH]c2ccc(OC)cc2c1NC(=O)CCN1CCC[C@@H](C)C1	·	·	·	·	·	2.6%[46.1 µM]
